Reference: PubChem BioAssay (NCATS)
Where “and” joins values, the source holds several entries; their conditions need not be identical. Equal entries are not always repeated. Records with an inconclusive call do not appear. More than one record can exist for a structure, and the calls need not agree. Calls of active or inactive are those of the source. Calls follow the shape of the dose curve; as a rule, active = well fitted curve in the direction sought with a large enough effect; inconclusive = small, poorly fitted or top-dose-only effect, or another doubt; inactive = no such curve, though single readings can be large; an effect the other way counts as inactive or inconclusive.

Tests used:
[1] = system: TAB109; test: qHTS profiling for inhibitors of Plasmodium falciparum proliferation (AID 504749); also: nearly all actives have a fitted effect of over 60% in size; conditions: P. falciparum in erythrocytes, SYBR Green DNA, 72 h; series mostly up to 28.7 µM
Outline: (§1)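 Readout was DNA-dye fluorescence from lysed cultures, ex 485/em 535 nm. Parasitized red cells had grown 72 h with compound; data scaled between 0.29 uM artemisinin and DMSO wells and corrected using vehicle-only plates.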

[2] = system: TAB113; test: as above; conditions: P. falciparum in erythrocytes, SYBR Green DNA, 72 h; series mostly up to 28.7 µM
Outline: as §1

[3] = system: TAB165; test: as above; conditions: P. falciparum in erythrocytes, SYBR Green DNA, 72 h; series mostly up to 28.7 µM
Outline: as §1

[4] = system: CRL-7250; test: Cytotoxic Profiling of Annotated Libraries Using Quantitative High-Throughput Screening (AID 1296008); conditions: Five cell lines viability, CellTiter-Glo ATP luminescence, 48-72 h; max response: stronger effect = lower value; also: nearly all actives have a fitted effect of over 60% in size; as to max response: % is scaled to controls: 0 for no effect and ±100 for the full control effect
Outline: (§2)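 Cells exposed to compounds for 48 or 72 hr at 37 degrees Celsius. Viability read as ATP-coupled luminescence with CellTiter-Glo after 10 min at room temperature.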

[5] = system: HEK293; test: as above; conditions: Five cell lines viability, CellTiter-Glo ATP luminescence, 48-72 h; max response: stronger effect = lower value
Outline: as §2

[6] = system: HaCat; test: as above; conditions: Five cell lines viability, CellTiter-Glo ATP luminescence, 48-72 h; max response: stronger effect = lower value
Outline: as §2

[7] = system: NIH3T3; test: as above; conditions: Five cell lines viability, CellTiter-Glo ATP luminescence, 48-72 h; max response: stronger effect = lower value
Outline: as §2

[8] = system: MCC-13; test: qHTS assay to identify novel small-molecules to repurpose for Merkel cell carcinoma treatment (AID 1296009); conditions: MCC and control cell lines, CellTiter-Glo viability, 72 h; series mostly up to 46 µM; also: nearly all actives have a fitted effect of over 60% in size
Outline: (§3)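 Cells were incubated with compound for 72 hr at 37 degree celsius before CellTiter-Glo addition. Luminescence was normalized with no-cell wells as full cytotoxicity and DMSO as baseline.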

[9] = system: MKL-1; test: as above; conditions: MCC and control cell lines, CellTiter-Glo viability, 72 h; series mostly up to 46 µM
Outline: as §3

[10] = system: MKL-2; test: as above; conditions: MCC and control cell lines, CellTiter-Glo viability, 72 h; series mostly up to 46 µM
Outline: as §3

[11] = system: WaGa; test: as above; conditions: MCC and control cell lines, CellTiter-Glo viability, 72 h; series mostly up to 46 µM
Outline: as §3

[12] = system: C33A; test: Primary qHTS to identify gynecologic anti-cancer compounds using libraries of approved drugs and bioactive compounds (AID 1345084); conditions: Gynecologic cancer cell panel viability, ATPlite luminescence, 48 h; series mostly up to 57.5 µM; also: nearly all actives have a fitted effect of over 55% in size
Outline: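 Five-concentration response, 48 h; readout is ATP-driven luciferase luminescence.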

[13] = system: SC27B; test: qHTS profiling for inhibitors of Plasmodium falciparum proliferation (AID 504749); also: nearly all actives have a fitted effect of over 60% in size; conditions: P. falciparum in erythrocytes, SYBR Green DNA, 72 h; series mostly up to 28.7 µM
Outline: as §1

[14] = system: W2; test: as above; conditions: P. falciparum in erythrocytes, SYBR Green DNA, 72 h; series mostly up to 28.7 µM
Outline: as §1

[15] = system: KB-3-1; test: Cytotoxic Profiling of Annotated Libraries Using Quantitative High-Throughput Screening (AID 1296008); conditions: Five cell lines viability, CellTiter-Glo ATP luminescence, 48-72 h; max response: stronger effect = lower value; also: nearly all actives have a fitted effect of over 60% in size; as to max response: % is scaled to controls: 0 for no effect and ±100 for the full control effect
Outline: as §2

[16] = system: HACAT; test: qHTS assay to identify novel small-molecules to repurpose for Merkel cell carcinoma treatment (AID 1296009); conditions: MCC and control cell lines, CellTiter-Glo viability, 72 h; at 44.8 µM (top of the series) unless noted; also: nearly all actives have a fitted effect of over 60% in size
Outline: as §3

[17] = system: UISO; test: as above; conditions: MCC and control cell lines, CellTiter-Glo viability, 72 h; series mostly up to 46 µM
Outline: as §3

[18] = system: MCC-26; test: as above; conditions: MCC and control cell lines, CellTiter-Glo viability, 72 h; series mostly up to 46 µM
Outline: as §3

[19] = system: NIH3T3; test: as above; conditions: MCC and control cell lines, CellTiter-Glo viability, 72 h; at 44.8 µM (top of the series) unless noted
Outline: as §3

[20] = system: HEK293T; test: as above; conditions: MCC and control cell lines, CellTiter-Glo viability, 72 h; at 44.8 µM (top of the series) unless noted
Outline: as §3
Potency is read from the fitted curve at half-maximal effect.

Cc1nc(Nc2ncc(C(=O)Nc3c(C)cccc3Cl)s2)cc(N2CCN(CCO)CC2)n1
inactive: Potency [1] | Potency [2] | max response [7] -106% | Potency [9] | Potency [10] | Potency [11] | Potency [12]
active: Potency [3] 12600 nM | Potency [4] 83.3 nM and 66.8 nM and 259 nM | Potency [5] 23.7 µM | Potency [6] 944 nM | Potency [7] 59.6 nM and 73.1 nM | Potency [8] 168 nM

N=C(N=C(N)N)N1CCOCC1
inactive: Potency [13] | Potency [1] | Potency [2] | Potency [14] | max response [4] -16.7% and 0.819% | max response [5] -13.7% and 0.579% | outcome [6] | max response [15] -9.57% and 4.72% | max response [7] -0.0574% and 2.52% | outcome [16] | Potency [8] | Potency [9] | Potency [10] | Potency [17] | Potency [11] | Potency [12]

Oc1ccc2ccccc2c1SSc1c(O)ccc2ccccc12
active: Potency [10] 20.9 µM
inactive: max response [4] -5.27% | max response [5] -1.68% | outcome [6] inactive; activator | max response [15] 9.23% | outcome [7] | outcome [16] inactive; activator | Potency [8] | Potency [18] | outcome [19]

O=C(CS(=O)Cc1ccco1)NCC=CCOc1cc(CN2CCCCC2)ccn1 (stereo unspecified)
inactive: Potency [13] | Potency [2] | Potency [3] | Potency [14] | outcome [4] | max response [5] -11.3% | max response [6] 0.787% | max response [15] 2.68% | outcome [7] | Potency [8] | Potency [18] | Potency [9] | Potency [10] | outcome [19] | Potency [17] | Potency [11]

C[C@H](Cn1cnc2c(N)ncnc21)OCP(=O)(O)O
inactive: Potency [13] | Potency [1] | Potency [2] | Potency [3] | Potency [14] | max response [4] 3.36% | outcome [5] | outcome [6] | outcome [7] | outcome [16] | outcome [20] | Potency [8] | Potency [18] | Potency [9] | Potency [10] | outcome [19] | Potency [17] | Potency [11]

Cc1ccc(S(=O)(=O)NC(=O)NN2CC3CCCC3C2)cc1 (stereo unspecified)
inactive and 26.4 µM (active): Potency [10]
inactive: outcome [4] | max response [5] 2.56% | outcome [6] | max response [15] 5.5% and -19.7% | max response [7] 2.24% and -2.1% | outcome [16] | Potency [8] | Potency [18] | Potency [9] | Potency [17] | Potency [11] | Potency [12]

COc1c(O)cc2c(c1O)[C@@H]1O[C@H](CO)[C@@H](O)[C@H](O)[C@H]1OC2=O
inactive: outcome [4] | outcome [5] | max response [6] -11.1% and -23.6% | max response [15] 6.75% and -4.18% and 5.95% | max response [7] -9.83% and 0.115% | outcome [20] | Potency [8] | Potency [18] | Potency [9] | Potency [10] | Potency [17] | Potency [11]

COc1cc2c(cc1OC)C1CC(=O)C(CC(C)C)CN1CC2 (stereo unspecified)
inactive: Potency [13] | Potency [1] | Potency [2] | Potency [3] | outcome [4] | outcome [5] | outcome [6] | outcome [7] | outcome [16] | outcome [20] | Potency [8] | Potency [9] | Potency [10] | outcome [19] | Potency [17] | Potency [11]

COc1cc2c(N3CCN(C(=O)Nc4ccc(OC(C)C)cc4)CC3)ncnc2cc1OCCCN1CCCCC1
inactive: max response [4] -25.9% and -20.4% | max response [6] 3.85% and 0.506% | max response [15] -30.9% and -5.38% | max response [7] -26.1% | Potency [8] | Potency [18] | Potency [9] | Potency [10] | Potency [17] | Potency [11] | Potency [12]
active: Potency [5] 18.7 µM

CN(C)CCCC1(c2ccc(F)cc2)OCc2cc(C#N)ccc21 (stereo unspecified)
inactive: max response [4] -4.07% | max response [5] -24.9% | max response [6] -6.25% and -3.5% | max response [15] -8.3% and 1.59% | max response [7] -3.81% and 4.08% | Potency [8] | Potency [18] | Potency [9] | Potency [10] | Potency [17] | Potency [11] | Potency [12]

CCCOc1ccc2nc(NC(=O)OC)[nH]c2c1
active: Potency [4] 668 nM and 132 nM | Potency [5] 0.15 µM | Potency [15] 731 nM | Potency [8] 188 nM
inactive: Potency [13] | Potency [1] | Potency [2] | Potency [3] | Potency [14] | outcome [6] | outcome [16]

CN(C)c1ccc2nc3ccc(=[N+](C)C)cc-3sc2c1
active: Potency [13] 63.1 nM | Potency [1] 50.1 nM | Potency [2] 50.1 nM | Potency [3] 70.8 nM | Potency [14] 47.8 nM | Potency [4] 11.8 µM and 23.7 µM | Potency [5] 1.66 µM and 1.33 µM | Potency [6] 3.72 µM and 10.6 µM | Potency [15] 2.09 µM and 6.51 µM | Potency [7] 5.26 µM and 3.35 µM | Potency [8] 7.43 µM and 2.66 µM | Potency [18] 21100 nM | Potency [9] 2.35 µM and 841 nM | Potency [10] 4.69 µM and 2.66 µM | Potency [17] 3.32 µM and 2.37 µM | Potency [11] 1.87 µM and 1.19 µM | Potency [12] 1120 nM
